Source: PubChem
In the library only some 2.9% were active in any assay of this set; here they are far more common.
Mtb FBA inh = Mtb FBA enzyme inhibitors, primary screen, biochemical, fluorescence, strain H37Rv; purified M. tuberculosis FBA, fluorescence read-out; inhibition, % at 1 µM; 360,000 tested, 2.3% active;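 note: 0% = vehicle and 100% = reference inhibitor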
Target sequence (P9WQA3 whole entry, looked up): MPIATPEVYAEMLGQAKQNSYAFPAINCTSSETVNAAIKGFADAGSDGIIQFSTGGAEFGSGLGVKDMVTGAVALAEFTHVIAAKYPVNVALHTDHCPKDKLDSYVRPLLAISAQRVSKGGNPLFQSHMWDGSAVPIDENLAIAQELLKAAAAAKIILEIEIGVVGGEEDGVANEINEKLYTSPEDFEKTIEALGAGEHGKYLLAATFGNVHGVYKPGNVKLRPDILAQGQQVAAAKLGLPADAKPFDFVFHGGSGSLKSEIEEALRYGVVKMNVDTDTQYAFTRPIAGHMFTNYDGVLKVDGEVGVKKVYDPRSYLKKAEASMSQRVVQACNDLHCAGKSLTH
GDH-TPI counter-1 = GDH-TPI coupling enzyme inhibitors, primary screen, artefact control for M. tuberculosis FBA inhibitor project, biochemical, absorbance, full deck | inhibition, % at 4.8 µM | AID 588335, 2011 | GDH-TPI coupled enzyme counterscreen, NADH absorbance | 360,000 tested, 1.2% active; in the data active = inhibition above about 30%;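 note: 0% = DMSO wells and 100% = wells lacking the enzyme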
Mtb hypoxia rep = PubChem AID 1159583 | fluorescence inhibition, % (no concentration beside the values) | M. tuberculosis hypoxia-regulated fluorescent reporter, fluorescence | 300,000 tested, 0.1% active; in the data active = fluorescence inhibition mostly above about 23%, no sharp cut-off; inactive = mostly below about 17%
BioA inh = M. tuberculosis BioA enzyme inhibitors, primary screen, biochemical, plate reader, single point, HTS | 360,000 tested, 0.096% active | inhibition, % at 9.99 µM | purified M. tuberculosis BioA enzyme | 7,8-diaminopelargonic acid synthase BioA (Mycobacterium tuberculosis); in the data active = inhibition above about 40%
FadD28 binding = inhibitors of FadD28 bisubstrate probe binding, primary screen, biochemical, fluorescence polarization, single point. 360,000 tested, 0.22% active. inhibition, % at 12.5 µM. Mycobacterium tuberculosis FadD28 fatty-acid-AMP ligase. AID 588549, 2011; in the data active = inhibition above about 8.5%, passing the limit was not always enough
Mtb FBA inh conf = M. tuberculosis aldolase blockers, biochemical, fluorescence, strain H37Rv, confirmation. 5,600 tested, 78% active. AID 651616, 2012. inhibition, % at 1 µM. purified M. tuberculosis FBA, fluorescence read-out. shares compounds with Mtb FBA inh;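 note: 0% = vehicle wells and 100% = reference inhibitor wells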
GDH-TPI counter-2 = GDH-TPI coupling enzyme inhibitors, artefact control for M. tuberculosis FBA inhibitor project, biochemical, fluorescence, high throughput | shares compounds with Mtb FBA inh | GDH-TPI coupled enzyme counterscreen | inhibition, % at 1 µM | 5,600 tested, 81% active | AID 652141, 2013; in the data active = inhibition above about 10%
Active calls of the source: *; . = no result given; + = active, no number. Cut-off read from the data, not from the text of the source, unless noted: active = inhibition above about 27%; inactive = the rest.

SMILES	Mtb FBA inh	GDH-TPI counter-1	Mtb hypoxia rep	BioA inh	FadD28 binding	Mtb FBA inh conf	GDH-TPI counter-2
CCCc1cc(=O)oc2cc(C)cc(OCC(=O)NCc3cccnc3)c12	76*	1	-2	4	-4	+	+
Cc1cc(N2CCN(C)CC2)nc2ccc(NC(=S)N3CCN(c4ccc(Cl)cc4)CC3)cc12	27*	11	15	-1	-1	135*	128*
Cc1ccc(C2(C)NC(=O)N(CC(=O)N3CCc4ccccc43)C2=O)cc1 (stereo not given)	4	4	-1	.	-1	.	.
CCOC(=O)Nc1ccc2nc(-c3cscn3)[nH]c2c1	28*	19	.	2	0	51*	38*
C[C@H]1CN([C@@H](C)CO)C(=O)Cc2cc(NC(=O)Cn3cnnn3)ccc2O[C@@H]1CN(C)Cc1ccc(Cl)c(Cl)c1	.	.	.	8	.	.	.
Cc1ccc(C(=O)NNC(=O)CSc2nnc3c(n2)[nH]c2ccc(F)cc23)cc1	2	11	5	-1	-2	.	.
O=C(CNC(=O)c1ccccc1)N/N=C/c1cccs1	-2	-1	.	.	-2	.	.
COc1ccc(-c2cc(C(F)F)n3ncc(C(=O)N4CCc5ccccc5C4)c3n2)cc1	30*	8	0	0	-5	83*	76*
O=C(COC(=O)c1ccccc1NCCO)NCc1cccs1	66*	3	7	0	0	20	24*
COc1cccc(C=NNC(=O)c2ccc(=O)n(C)c2)c1OC	.	.	1	.	.	.	.
C=CCc1ccc(O)c(-c2cc(CC=C)ccc2O)c1	34*	11	.	5	5	86*	63*
Cc1ccc(-n2ncc3c2CCCC3NC(=O)CCc2c(C)noc2C)cc1C (stereo not given)	36*	-1	-7	3	-1	+	+
COc1cc2c(N3CCOCC3)cc(O)c(CC(=O)Nc3ccccc3)c2cc1OC	31*	3	.	0	0	6	-4
COc1ccc(N2CCN(C(=O)COC(=O)c3cccc(OC)c3O)CC2)cc1	-2	9	3	0	-2	.	.
O=C(c1ccccc1)N1Cc2ccccc2[C@H]2OC(c3ccc(OCCCO)cc3)=N[C@@]2(CCS(=O)(=O)c2ccccc2)C1=O	.	.	.	0	.	.	.
COc1cc2oc(=O)ccc2cc1[C@H](O)[C@@H](O)C(C)(C)O	49*	26	5	-1	-1	47*	32*
CCOC(=O)c1c(C)n(C)c2ccc(OC(=O)c3ccco3)cc12	1	6	.	-2	0	.	.
N#Cc1ccc(CCc2ccccc2)[nH]c1=O	31*	17	1	0	1	2	0
CN1CCN(S(=O)(=O)c2cc([N+](=O)[O-])ccc2NN=Cc2ccc(Cl)cc2)CC1	.	.	-6	.	.	.	.
COc1ccc(C2=NN3C(C2)c2ccccc2OC3c2cccs2)cc1 (stereo not given)	60*	4	7	.	-2	28*	23*
N#Cc1c(SCc2ccc(Cl)cc2)sc(C(=O)c2ccccc2)c1N	-4	-7	.	-2	-3	.	.
CCn1c(=O)c2cc(C(=O)NC(C)C)sc2c2ccccc21	44*	5	7	1	-6	.	+
CC1CN(C(=O)c2cc(-c3ccc(Cl)s3)nc3ccccc23)CC(C)O1 (stereo not given)	65*	14	1	.	-1	76*	60*
COC(=O)c1ccc(C(=O)OC)c(NC(=S)N2CCN(C)CC2)c1	33*	9	-6	29	-1	198*	174*
C[C@@H]1CN([C@@H](C)CO)C(=O)c2cc(C#CCc3ccccc3)cnc2O[C@@H]1CN(C)CC1CCOCC1	.	.	.	0	.	.	.
O=c1cc(-c2ccccc2)c2cc(Cl)c(O)c(CN3CCOCC3)c2o1	9	7	-1	0	1	.	.
Cc1cc(=O)oc2cc(OCC(=O)Nc3ccc(S(=O)(=O)N(C)C)cc3)ccc12	29*	5	11	-1	2	101*	64*
C=CCNC(=O)CSc1n[nH]c(-c2cc(Cl)ccc2OC)n1	0	-1	18	-1	-2	.	.
